# Experimental data from PMC7862700, “An all-to-all approach to the identification of sequence-specific readers for epigenetic DNA modifications on cytosine”.
# Experiments:
# Test in all cases: DAPPL (digital affinity profiling via proximity ligation, sequencing); 10 mM Tris-HCl pH 7.5, 50 mM NaCl, 1 mM DTT, 4% glycerol, room temperature, 30 min; GST-TFs on glutathione beads, 16-mer random dsDNA library, 0.1% formaldehyde crosslink after washing; high values mean tight binding
# FLI1 = molecular target: T1, FLI1 (Homo sapiens, UniProt Q01543 1-452); conditions: protein: recombinant; tags: N-terminal GST; dsDNA, one strand shown
# T1 sequence: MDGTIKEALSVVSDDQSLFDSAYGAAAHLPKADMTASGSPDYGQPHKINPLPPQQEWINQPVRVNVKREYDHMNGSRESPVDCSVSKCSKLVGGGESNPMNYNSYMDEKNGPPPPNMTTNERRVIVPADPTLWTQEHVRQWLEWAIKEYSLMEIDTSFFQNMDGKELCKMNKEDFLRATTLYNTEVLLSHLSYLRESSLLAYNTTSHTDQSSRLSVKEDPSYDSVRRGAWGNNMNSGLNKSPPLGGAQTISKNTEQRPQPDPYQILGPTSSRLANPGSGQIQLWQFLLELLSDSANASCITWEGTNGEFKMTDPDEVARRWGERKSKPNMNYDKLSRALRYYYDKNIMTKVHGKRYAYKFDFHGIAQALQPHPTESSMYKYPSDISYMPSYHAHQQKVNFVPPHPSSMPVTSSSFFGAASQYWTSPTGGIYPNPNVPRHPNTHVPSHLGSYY
# How it was run: (§1)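 After expression in yeast as GST fusions, human transcription factors were bound to glutathione beads, DNA-barcoded and mixed with a tag-only sample. The pools were incubated with 200 nmole of a 16-mer random double-stranded DNA library in Tris/NaCl/DTT/glycerol buffer (30 min, room temperature), washed and crosslinked with 0.1% formaldehyde. Proximity ligation with BsaI/T4 ligase ran for 1 h at 37 °C, before PCR amplification and sequencing on an Illumina NextSeq500. Binding signal is a hexamer's read frequency for a factor divided by its frequency for the tag-only sample.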
# ELK1 = molecular target: T2, ELK1 (Homo sapiens, UniProt P19419 1-428); conditions: protein: recombinant; tags: N-terminal GST; dsDNA, one strand shown
# T2 sequence: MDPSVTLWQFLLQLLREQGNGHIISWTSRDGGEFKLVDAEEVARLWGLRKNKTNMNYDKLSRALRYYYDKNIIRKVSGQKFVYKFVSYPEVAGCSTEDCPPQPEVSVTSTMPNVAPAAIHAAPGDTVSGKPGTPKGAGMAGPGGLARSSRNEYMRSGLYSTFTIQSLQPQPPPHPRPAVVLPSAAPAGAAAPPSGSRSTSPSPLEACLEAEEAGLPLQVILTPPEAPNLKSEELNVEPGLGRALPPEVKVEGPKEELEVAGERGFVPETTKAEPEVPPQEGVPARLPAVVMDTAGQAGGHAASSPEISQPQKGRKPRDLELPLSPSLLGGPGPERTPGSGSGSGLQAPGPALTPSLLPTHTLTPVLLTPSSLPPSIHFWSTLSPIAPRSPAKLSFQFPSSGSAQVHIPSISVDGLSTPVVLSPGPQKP
# How it was run: as §1
# GABPA = molecular target: T3, GABPA (Homo sapiens, UniProt Q06546 1-454); conditions: protein: recombinant; tags: N-terminal GST; dsDNA, one strand shown
# T3 sequence: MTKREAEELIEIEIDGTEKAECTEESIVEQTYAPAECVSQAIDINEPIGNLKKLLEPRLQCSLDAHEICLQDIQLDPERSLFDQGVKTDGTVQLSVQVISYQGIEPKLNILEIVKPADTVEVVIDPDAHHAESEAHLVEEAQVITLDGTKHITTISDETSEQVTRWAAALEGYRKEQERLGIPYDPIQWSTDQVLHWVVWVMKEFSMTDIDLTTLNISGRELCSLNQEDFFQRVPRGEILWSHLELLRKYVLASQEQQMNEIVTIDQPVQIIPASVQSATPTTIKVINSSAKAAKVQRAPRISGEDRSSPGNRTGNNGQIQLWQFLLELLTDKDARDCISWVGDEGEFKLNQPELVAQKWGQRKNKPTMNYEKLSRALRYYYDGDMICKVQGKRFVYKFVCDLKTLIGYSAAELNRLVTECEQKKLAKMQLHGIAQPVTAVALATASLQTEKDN
# How it was run: as §1
# ERG = molecular target: T4, ERG (Homo sapiens, UniProt P11308 1-479); conditions: protein: recombinant; tags: N-terminal GST; dsDNA, one strand shown
# T4 sequence: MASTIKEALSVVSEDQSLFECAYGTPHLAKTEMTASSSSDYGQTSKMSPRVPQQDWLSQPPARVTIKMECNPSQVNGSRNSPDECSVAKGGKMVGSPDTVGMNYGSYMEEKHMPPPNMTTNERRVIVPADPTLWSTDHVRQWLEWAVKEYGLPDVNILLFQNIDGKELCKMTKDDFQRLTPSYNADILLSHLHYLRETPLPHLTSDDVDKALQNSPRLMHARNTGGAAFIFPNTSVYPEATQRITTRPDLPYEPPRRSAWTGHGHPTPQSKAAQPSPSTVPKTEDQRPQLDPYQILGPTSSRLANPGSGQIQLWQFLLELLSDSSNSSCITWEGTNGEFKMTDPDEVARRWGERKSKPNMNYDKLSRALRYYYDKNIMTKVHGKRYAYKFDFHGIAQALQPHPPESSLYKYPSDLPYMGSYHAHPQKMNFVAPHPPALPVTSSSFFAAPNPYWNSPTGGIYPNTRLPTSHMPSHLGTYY
# How it was run: as §1
# ELF1 = ELF1 (Homo sapiens, UniProt P32519 1-619); conditions: protein: recombinant; tags: N-terminal GST; dsDNA, one strand shown
# How it was run: as §1
# EHF = molecular target: T5, EHF (Homo sapiens, UniProt Q9NZC4 1-300); conditions: protein: recombinant; tags: N-terminal GST; dsDNA, one strand shown
# T5 sequence: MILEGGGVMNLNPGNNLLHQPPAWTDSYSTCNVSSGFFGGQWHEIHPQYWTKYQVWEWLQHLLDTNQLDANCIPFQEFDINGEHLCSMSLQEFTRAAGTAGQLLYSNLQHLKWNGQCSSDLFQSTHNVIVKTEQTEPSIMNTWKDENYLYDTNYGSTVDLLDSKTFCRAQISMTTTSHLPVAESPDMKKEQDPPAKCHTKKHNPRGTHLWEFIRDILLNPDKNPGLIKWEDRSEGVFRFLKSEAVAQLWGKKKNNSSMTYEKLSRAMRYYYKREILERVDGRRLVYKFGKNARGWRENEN
# How it was run: as §1
# SPI1 = SPI1 (Homo sapiens, UniProt P17947 1-270); conditions: protein: recombinant; tags: N-terminal GST; dsDNA, one strand shown
# How it was run: as §1
# SPIB = SPIB (Homo sapiens, UniProt Q01892 1-262); conditions: protein: recombinant; tags: N-terminal GST; dsDNA, one strand shown
# How it was run: as §1
# ELK3 = molecular target: T6, ELK3 (Homo sapiens, UniProt P41970 1-407); conditions: protein: recombinant; tags: N-terminal GST; dsDNA, one strand shown
# T6 sequence: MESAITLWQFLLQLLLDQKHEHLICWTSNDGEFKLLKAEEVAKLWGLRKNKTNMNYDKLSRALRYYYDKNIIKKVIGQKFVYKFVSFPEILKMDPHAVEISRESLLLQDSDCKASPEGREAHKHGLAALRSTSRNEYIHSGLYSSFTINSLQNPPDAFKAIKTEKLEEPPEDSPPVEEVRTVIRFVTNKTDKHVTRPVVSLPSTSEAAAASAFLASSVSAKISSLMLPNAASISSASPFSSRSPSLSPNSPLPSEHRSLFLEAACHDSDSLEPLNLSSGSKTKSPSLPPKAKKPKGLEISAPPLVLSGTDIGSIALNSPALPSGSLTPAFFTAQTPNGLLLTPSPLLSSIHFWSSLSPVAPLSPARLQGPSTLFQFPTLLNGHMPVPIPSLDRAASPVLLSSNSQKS
# How it was run: as §1
# FEV = molecular target: T7, FEV (Homo sapiens, UniProt Q99581 1-238); conditions: protein: recombinant; tags: N-terminal GST; dsDNA, one strand shown
# T7 sequence: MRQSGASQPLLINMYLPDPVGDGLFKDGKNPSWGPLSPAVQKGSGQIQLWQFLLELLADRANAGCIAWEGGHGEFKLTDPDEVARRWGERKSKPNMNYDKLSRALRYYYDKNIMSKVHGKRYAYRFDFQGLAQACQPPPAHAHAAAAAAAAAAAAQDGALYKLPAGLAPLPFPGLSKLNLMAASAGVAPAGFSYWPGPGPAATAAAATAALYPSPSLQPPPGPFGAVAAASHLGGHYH
# How it was run: as §1
# ETV5 = ETV5 (Homo sapiens, UniProt P41161 1-510); conditions: protein: recombinant; tags: N-terminal GST; dsDNA, one strand shown
# How it was run: as §1
# HSF1 = HSF1 (Homo sapiens, UniProt Q00613 1-529); conditions: protein: recombinant; tags: N-terminal GST; chain copies: 3; dsDNA, one strand shown
# How it was run: as §1
# SPIC = molecular target: T8, SPIC (Homo sapiens, UniProt Q8N5J4 1-248); conditions: protein: recombinant; tags: N-terminal GST; dsDNA, one strand shown
# T8 sequence: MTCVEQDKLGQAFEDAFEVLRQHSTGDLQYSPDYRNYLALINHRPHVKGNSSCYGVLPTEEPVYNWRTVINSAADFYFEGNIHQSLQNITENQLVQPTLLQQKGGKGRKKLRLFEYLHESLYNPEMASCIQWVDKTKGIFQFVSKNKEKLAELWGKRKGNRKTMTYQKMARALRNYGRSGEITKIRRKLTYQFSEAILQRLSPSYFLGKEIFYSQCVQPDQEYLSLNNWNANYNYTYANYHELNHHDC
# How it was run: as §1
# ELF4 = ELF4 (Homo sapiens, UniProt Q99607 1-663); conditions: protein: recombinant; tags: N-terminal GST; dsDNA, one strand shown
# How it was run: as §1
# ELK4 = molecular target: T9, ELK4 (Homo sapiens, UniProt P28324-2 1-405); conditions: protein: recombinant; tags: N-terminal GST; dsDNA, one strand shown
# T9 sequence: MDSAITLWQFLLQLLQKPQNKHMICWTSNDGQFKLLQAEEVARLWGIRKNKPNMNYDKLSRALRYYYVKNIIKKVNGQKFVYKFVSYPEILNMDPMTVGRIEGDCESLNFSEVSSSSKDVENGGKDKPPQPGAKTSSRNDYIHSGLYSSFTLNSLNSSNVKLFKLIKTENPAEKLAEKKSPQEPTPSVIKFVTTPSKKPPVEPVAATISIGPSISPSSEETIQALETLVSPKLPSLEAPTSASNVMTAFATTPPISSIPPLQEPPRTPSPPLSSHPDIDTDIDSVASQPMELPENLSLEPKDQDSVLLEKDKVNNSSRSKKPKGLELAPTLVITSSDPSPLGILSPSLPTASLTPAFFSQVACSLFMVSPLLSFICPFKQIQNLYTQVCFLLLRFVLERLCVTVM
# How it was run: as §1
# ETV2 = molecular target: T10, ETV2 (Homo sapiens, UniProt O00321 1-342); conditions: protein: recombinant; tags: N-terminal GST; dsDNA, one strand shown
# T10 sequence: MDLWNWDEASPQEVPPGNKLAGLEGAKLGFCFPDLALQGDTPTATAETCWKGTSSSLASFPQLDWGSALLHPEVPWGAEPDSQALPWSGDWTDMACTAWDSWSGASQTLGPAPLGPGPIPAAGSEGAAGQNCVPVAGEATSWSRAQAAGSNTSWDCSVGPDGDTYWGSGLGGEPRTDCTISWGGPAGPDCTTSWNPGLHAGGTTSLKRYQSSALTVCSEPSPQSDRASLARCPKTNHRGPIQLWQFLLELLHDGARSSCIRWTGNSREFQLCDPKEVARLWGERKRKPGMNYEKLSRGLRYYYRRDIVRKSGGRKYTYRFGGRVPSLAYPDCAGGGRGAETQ
# How it was run: as §1
# ELF3 = molecular target: T11, ELF3 (Homo sapiens, UniProt P78545 1-371); conditions: protein: recombinant; tags: N-terminal GST; dsDNA, one strand shown
# T11 sequence: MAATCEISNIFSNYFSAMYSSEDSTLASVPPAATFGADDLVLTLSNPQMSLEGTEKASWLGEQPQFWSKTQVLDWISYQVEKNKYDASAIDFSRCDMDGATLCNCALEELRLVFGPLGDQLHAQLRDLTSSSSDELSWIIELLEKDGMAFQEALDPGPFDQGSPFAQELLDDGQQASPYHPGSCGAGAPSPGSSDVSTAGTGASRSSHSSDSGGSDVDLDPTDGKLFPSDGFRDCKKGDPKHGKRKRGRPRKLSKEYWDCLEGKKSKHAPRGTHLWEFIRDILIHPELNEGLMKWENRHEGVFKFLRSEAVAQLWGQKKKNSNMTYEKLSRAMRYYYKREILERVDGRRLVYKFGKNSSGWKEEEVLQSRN
# How it was run: as §1
# CRX = CRX (Homo sapiens, UniProt O43186 1-299); conditions: protein: recombinant; tags: N-terminal GST; dsDNA, one strand shown
# How it was run: as §1
# ETV1 = ETV1 (Homo sapiens, UniProt P50549 1-477); conditions: protein: recombinant; tags: N-terminal GST; dsDNA, one strand shown
# How it was run: as §1
# ETV1, sequence (P50549 whole entry): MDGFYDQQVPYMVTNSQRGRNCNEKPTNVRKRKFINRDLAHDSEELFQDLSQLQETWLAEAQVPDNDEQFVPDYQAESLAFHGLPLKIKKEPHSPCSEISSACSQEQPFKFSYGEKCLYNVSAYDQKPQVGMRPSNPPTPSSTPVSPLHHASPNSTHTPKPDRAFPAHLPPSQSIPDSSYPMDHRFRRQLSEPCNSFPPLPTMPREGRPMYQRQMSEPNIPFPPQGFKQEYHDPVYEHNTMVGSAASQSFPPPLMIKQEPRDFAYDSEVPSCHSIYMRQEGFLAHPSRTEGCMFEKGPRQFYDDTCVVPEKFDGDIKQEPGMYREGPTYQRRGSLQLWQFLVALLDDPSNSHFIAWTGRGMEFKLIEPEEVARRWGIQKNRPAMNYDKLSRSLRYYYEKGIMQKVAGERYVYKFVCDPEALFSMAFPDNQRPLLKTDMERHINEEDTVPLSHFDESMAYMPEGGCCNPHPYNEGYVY
# ELF1, sequence (P32519 whole entry): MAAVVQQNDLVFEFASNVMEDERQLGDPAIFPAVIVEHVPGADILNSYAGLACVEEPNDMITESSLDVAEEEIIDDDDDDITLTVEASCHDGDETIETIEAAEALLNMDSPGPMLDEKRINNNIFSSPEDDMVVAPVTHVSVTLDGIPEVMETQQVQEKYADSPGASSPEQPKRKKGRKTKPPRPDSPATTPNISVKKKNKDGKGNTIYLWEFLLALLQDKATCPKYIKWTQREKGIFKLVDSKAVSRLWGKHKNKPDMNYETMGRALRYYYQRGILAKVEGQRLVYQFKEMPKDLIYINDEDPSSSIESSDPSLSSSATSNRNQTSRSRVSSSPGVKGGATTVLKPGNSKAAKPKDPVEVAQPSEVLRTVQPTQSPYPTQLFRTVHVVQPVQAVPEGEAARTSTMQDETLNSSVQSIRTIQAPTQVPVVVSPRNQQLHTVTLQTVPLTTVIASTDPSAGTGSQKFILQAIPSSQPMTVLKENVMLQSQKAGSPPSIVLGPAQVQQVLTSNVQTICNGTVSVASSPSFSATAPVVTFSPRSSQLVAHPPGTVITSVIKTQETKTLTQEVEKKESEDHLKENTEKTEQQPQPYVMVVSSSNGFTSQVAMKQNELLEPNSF
# CRX, sequence (O43186 whole entry): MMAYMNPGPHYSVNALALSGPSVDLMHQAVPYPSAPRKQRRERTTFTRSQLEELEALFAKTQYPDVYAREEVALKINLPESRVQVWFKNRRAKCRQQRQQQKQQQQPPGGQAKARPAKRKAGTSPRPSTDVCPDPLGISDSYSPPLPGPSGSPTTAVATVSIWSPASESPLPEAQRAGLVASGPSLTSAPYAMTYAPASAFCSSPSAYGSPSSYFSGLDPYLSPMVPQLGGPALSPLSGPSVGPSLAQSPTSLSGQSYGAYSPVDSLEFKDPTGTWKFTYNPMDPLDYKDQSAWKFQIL
# SPIB, sequence (Q01892 whole entry): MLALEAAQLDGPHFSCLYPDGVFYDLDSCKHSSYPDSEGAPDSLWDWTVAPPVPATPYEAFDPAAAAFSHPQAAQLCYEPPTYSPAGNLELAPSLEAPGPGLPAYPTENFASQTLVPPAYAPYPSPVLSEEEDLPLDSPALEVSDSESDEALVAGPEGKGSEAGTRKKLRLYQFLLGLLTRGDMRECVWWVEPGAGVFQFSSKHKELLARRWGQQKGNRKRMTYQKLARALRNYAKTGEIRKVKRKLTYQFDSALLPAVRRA
# ETV5, sequence (P41161 whole entry): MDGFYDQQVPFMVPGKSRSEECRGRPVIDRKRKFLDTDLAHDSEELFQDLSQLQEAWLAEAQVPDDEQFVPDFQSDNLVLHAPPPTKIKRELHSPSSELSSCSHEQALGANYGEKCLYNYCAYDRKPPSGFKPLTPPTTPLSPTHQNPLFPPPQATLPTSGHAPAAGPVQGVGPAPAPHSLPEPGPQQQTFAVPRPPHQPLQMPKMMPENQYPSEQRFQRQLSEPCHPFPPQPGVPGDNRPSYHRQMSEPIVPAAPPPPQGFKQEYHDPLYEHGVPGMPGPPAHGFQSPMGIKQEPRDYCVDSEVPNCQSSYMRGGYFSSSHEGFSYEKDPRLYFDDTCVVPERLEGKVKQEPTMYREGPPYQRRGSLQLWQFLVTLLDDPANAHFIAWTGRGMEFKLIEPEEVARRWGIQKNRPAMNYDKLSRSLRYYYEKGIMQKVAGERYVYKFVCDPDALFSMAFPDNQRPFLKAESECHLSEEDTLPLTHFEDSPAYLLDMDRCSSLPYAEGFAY
# ELF4, sequence (Q99607 whole entry): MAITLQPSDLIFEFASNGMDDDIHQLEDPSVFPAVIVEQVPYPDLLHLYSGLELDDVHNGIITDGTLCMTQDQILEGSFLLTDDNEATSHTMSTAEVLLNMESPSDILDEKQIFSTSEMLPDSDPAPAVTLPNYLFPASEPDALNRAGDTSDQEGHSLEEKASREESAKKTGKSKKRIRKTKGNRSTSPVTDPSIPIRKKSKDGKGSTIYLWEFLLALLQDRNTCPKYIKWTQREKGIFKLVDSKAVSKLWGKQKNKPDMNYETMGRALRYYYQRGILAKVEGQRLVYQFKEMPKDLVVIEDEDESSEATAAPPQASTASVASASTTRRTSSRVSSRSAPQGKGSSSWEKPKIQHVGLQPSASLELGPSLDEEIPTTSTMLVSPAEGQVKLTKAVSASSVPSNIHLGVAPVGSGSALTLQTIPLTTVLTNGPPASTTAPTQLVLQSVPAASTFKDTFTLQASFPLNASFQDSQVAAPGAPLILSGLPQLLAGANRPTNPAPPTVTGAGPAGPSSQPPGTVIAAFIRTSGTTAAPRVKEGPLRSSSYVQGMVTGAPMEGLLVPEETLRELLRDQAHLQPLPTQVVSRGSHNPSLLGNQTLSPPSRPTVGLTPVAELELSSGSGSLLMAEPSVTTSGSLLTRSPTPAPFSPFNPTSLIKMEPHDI
# HSF1, sequence (Q00613 whole entry): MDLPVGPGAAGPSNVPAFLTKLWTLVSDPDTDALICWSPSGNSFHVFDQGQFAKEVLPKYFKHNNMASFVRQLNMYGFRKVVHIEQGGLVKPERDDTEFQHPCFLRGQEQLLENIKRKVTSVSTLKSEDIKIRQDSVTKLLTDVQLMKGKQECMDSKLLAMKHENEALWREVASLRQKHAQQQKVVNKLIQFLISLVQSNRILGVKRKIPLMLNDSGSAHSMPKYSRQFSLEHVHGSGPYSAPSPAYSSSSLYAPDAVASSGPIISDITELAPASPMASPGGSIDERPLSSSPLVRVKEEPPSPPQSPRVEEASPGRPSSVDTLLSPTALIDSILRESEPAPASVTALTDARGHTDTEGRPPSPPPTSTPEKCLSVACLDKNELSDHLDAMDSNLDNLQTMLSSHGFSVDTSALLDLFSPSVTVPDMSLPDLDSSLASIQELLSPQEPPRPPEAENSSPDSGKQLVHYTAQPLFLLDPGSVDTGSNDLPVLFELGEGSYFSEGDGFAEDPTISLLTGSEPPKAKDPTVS
sequence,measurement,setting,value
TCTCAA,binding signal,FLI1,"1.38 fold enrichment (6-mer frequency, TF over GST control)"
same,binding signal,ELK1,"1.27 fold enrichment (6-mer frequency, TF over GST control)"
same,binding signal,GABPA,"1.27 fold enrichment (6-mer frequency, TF over GST control)"
same,binding signal,ERG,"1.28 fold enrichment (6-mer frequency, TF over GST control)"
same,binding signal,ELF1,"1.26 fold enrichment (6-mer frequency, TF over GST control)"
same,binding signal,EHF,"1.19 fold enrichment (6-mer frequency, TF over GST control)"
same,binding signal,SPI1,"1.22 fold enrichment (6-mer frequency, TF over GST control)"
same,binding signal,SPIB,"1.33 fold enrichment (6-mer frequency, TF over GST control)"
same,binding signal,ELK3,"1.43 fold enrichment (6-mer frequency, TF over GST control)"
same,binding signal,FEV,"1.25 fold enrichment (6-mer frequency, TF over GST control)"
same,binding signal,ETV5,"1.3 fold enrichment (6-mer frequency, TF over GST control)"
same,binding signal,HSF1,"1.33 fold enrichment (6-mer frequency, TF over GST control)"
same,binding signal,SPIC,"1.24 fold enrichment (6-mer frequency, TF over GST control)"
same,binding signal,ELF4,"1.35 fold enrichment (6-mer frequency, TF over GST control)"
same,binding signal,ELK4,"1.25 fold enrichment (6-mer frequency, TF over GST control)"
same,binding signal,ETV2,"1.34 fold enrichment (6-mer frequency, TF over GST control)"
same,binding signal,ELF3,"1.45 fold enrichment (6-mer frequency, TF over GST control)"
same,binding signal,CRX,"1.39 fold enrichment (6-mer frequency, TF over GST control)"
same,binding signal,ETV1,"1.3 fold enrichment (6-mer frequency, TF over GST control)"
